# Bioassay records as filed in PubChem.
# Sampled rows, rich in hits. Any-hit rate of the full collection: about 18%.
# HepG2 viability: kills HepG2 cells in TGF-b inhibitor counter-screen; HepG2 CAGA-GFP viability, ATP luminescence, 18 h; Potency, µM (highest dose often 46.1 µM), for the others: at the highest dose activity change, negative = cytotoxicity, hits mostly cytotoxic; 0.76% of 410,000 active; also: potency is read from the fitted curve at half-maximal effect
#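 CellTiter-Glo luminescence gave cytotoxicity after 18 hours at 37 degrees C. The cells were HepG2 CAGA-GFP in 1% FBS DMEM, stimulated with 500 pg/mL TGF-beta after compound addition. %Activity was normalised to no-cell wells (complete cell-killing) and DMSO (no toxicity), and curves were fitted and classified.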
# DT40 TDP1 no CPT: qHTS for Inhibitors of human tyrosyl-DNA phosphodiesterase 1 (TDP1): qHTS in cells in absence of CPT | Potency, µM (series often up to 46.2 µM), without a hit: at the top dose activity change, negative = growth inhibition, hits mostly inhibitors | DT40 Tdp1-/- hTDP1 cells, no CPT, ATP luminescence, 48 h | 15% of 420,000 active | AID 686978, 2013; also: potency is read from the fitted curve at half-maximal effect; % is scaled to controls: 0 for no effect and ±100 for the full control effect; nearly all actives have a fitted effect of over 55% in size
#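 Luminescent ATP content (CellTiter-Glo) served as the growth readout. Knockout chicken DT40 cells expressing human TDP1 were exposed to compounds without camptothecin for a minimum 48 hr at 37 °C.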
# TDP1 inh: TDP1 (human) enzyme inhibition. recombinant TDP1, AlphaScreen DNA substrate cleavage. Potency, µM (titrated, usually from 130 µM), inactives show at the top dose activity change, negative = inhibition, actives largely listed as inhibitors. 0.28% of 350,000 active. AID 485290; also: potency is read from the fitted curve at half-maximal effect; % is scaled to controls: 0 for no effect and ±100 for the full control effect; nearly all actives have a fitted effect of over 40% in size
# Target sequence (Q9NUW8 whole entry, looked up): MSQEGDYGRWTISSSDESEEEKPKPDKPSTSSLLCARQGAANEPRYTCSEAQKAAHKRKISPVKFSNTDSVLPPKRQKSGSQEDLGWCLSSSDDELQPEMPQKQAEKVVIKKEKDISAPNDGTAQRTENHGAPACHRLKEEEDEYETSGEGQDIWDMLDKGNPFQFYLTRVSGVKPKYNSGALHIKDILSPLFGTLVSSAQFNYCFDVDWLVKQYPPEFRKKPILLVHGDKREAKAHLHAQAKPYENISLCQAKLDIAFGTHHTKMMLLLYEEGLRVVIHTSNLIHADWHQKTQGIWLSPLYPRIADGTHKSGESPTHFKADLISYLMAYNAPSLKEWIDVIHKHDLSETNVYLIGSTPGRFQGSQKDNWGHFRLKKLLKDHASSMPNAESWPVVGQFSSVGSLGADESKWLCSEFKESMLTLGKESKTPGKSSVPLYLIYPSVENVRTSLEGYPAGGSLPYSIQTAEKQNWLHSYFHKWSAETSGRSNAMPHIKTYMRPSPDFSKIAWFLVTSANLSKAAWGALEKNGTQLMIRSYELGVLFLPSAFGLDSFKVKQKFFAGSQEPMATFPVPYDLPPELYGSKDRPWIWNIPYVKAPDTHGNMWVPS
#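 Enzyme-compound mixtures sat 15 min at room temperature, followed by a 5 min reaction with 15 nM final substrate and 10 min with AlphaScreen beads. Recombinant human Tdp1 was used at 1 nM final.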
# IL1B secr inh: inhibitors of inflammasome signaling (IL-1 beta secretion); THP-1 LPS/ATP IL-1B secretion, AlphaLISA, 16 h; active compounds read low; activity change, % at 57.5 µM; 4.7% of 360,000 active; in the data active = activity change below about -50%; inconclusive = mostly about -30% to -49%; also: % is scaled to controls: 0 for no effect and ±100 for the full control effect
#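 THP-1 cells pretreated 1 hr with compounds (up to 57.5 uM final), then stimulated with LPS (250 ng/mL final) plus ATP (1.25 mM final); secreted IL-1B measured by AlphaLISA after 16 hr, decreased signal indicating inhibition.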
# DT40 TDP1 CPT: growth inhibition of DT40 Tdp1-/-;hTDP1 cells with camptothecin (screen for TDP1 inhibitors). Potency, µM (titrated, usually from 46.2 µM), without a hit: at the top dose activity change, negative = growth inhibition, hits mostly inhibitors. AID 686979. 12% of 420,000 active. chicken DT40 Tdp1-/-;hTDP1 cells + 20 nM CPT, ATP luminescence, 48 h; also: potency is read from the fitted curve at half-maximal effect; % is scaled to controls: 0 for no effect and ±100 for the full control effect; nearly all actives have a fitted effect of over 55% in size
#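 Chicken DT40 Tdp1-/- cells complemented with human TDP1, 400 cells/well, exposed to compounds plus 20 nM camptothecin for at least 48 h at 37 C; viability read as ATP content by CellTiter-Glo luminescence.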
# TGFb SMAD3 inh: TGF-b pathway inhibition; HepG2 CAGA-GFP TGF-b/SMAD3 reporter, GFP fluorescence, 18 h; TGF-beta stimulated, 500 pg/mL final; Potency, µM (titrated, usually from 46.1 µM), for the others: at the top dose activity, negative = inhibition, hits mostly inhibitors; 1.2% of 410,000 active; also: potency is read from the fitted curve at half-maximal effect; % is scaled to controls: 0 for no effect and ±100 for the full control effect; nearly all actives have a fitted effect of over 65% in size
#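 HEPG2 CAGA-GFP, 1000 cells/well; 2 h settle, 37 C; cpd via pin tool; TGF-b 500 pg/mL final; 18 h, 37 C; GFP imaging ex488/em500-530; %Activity normalised to -TGF-b and +DMSO controls; CRC fit, curve class.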
# The depositor's hits bear a star; u = inconclusive; x = no result shown; ! = a repeat was not active; [ ] = another dose, or the depositor's remark. Unless noted, calls follow the shape of the dose curve; as a rule, active = well fitted curve in the direction sought with a large enough effect; inconclusive = small, poorly fitted or top-dose-only effect, or another doubt; inactive = no such curve, though single readings can be large; an effect the other way counts as inactive or inconclusive.
SMILES,HepG2 viability,DT40 TDP1 no CPT,TDP1 inh,IL1B secr inh,DT40 TDP1 CPT,TGFb SMAD3 inh
COC(=O)[C@]12CCCCC=C1N(Cc1ccc(Cl)cc1Cl)C(=O)[C@H](CC(=O)NCc1ccccc1)C2,x,u,x,-18,u,x
CC(=O)N/C(=C\c1ccc(Cl)cc1)C(=O)O,-14%,-9%,-6%,40,20%,-3%
COc1cc(Cl)c(NS(=O)(=O)c2ccc3[nH]c(=O)ccc3c2)c(OC)c1,-33%,u,5%,x,6%,0%
Cc1ccc2c(c1)C(=O)N1[C@H]3c4cc(Cl)ccc4OC[C@@H]3[C@H](c3ccccc3)[C@]1(C)C(=O)N2,-19%,16µM*,2%,-29,u,u
CN(C(=O)Cn1nc(Cl)ccc1=O)C1CCCN(Cc2ccccc2F)C1 (centres undefined),2%,0%,2%,-1,3%,3%
COc1cc(OC)cc(-c2c(-c3cccs3)c3cc(-c4cnc(N)nc4)ccc3n2C)c1,-48%,u,2%,-4,23µM*,u
Cc1cccc(NC(=O)N(Cc2cc3cc(C)ccc3[nH]c2=O)CC2COCCO2)c1 (centres undefined),-10%,23µM*,8%,-73*,u,0%
O=C(c1ccc(S(=O)(=O)c2ccc(F)cc2)c([N+](=O)[O-])c1)N1CCCCCC1,-14%,2.3µM*,0%,-103*,3.3µM*,u
Cn1ncc2c(Nc3ccc(Cl)c(Cl)c3)ncnc21,-22%,u,0%,35,u,-4%
COCCCNC(=O)Cc1c(C)c2cc3c(cc2oc1=O)OC(C)(C)CC3,-16%,26µM*,x,17,26µM*,0%
COc1ccc(S(=O)(=O)NCC(=O)O)cc1C(=O)NC1CCCCC1,-22%,-13%,6%,-10,-12%,-7%
Cc1ccc(C)c(SCC(=O)Nc2cccc(S(=O)(=O)NC3=NCCCCC3)c2)c1,11%,u,-3%,-11,-27%,-20%
O=C(Nc1nccs1)c1ccc(-c2ccccc2Cl)o1,-42%,u,-3%,-89*,u,u
COc1ccc(NC(=O)Nc2nnc([C@H]3C[C@H](O)[C@@H](CO)O3)s2)cc1,3%,17%,x,2,-5%,2%
Cc1cc(C)cc(OCC(=O)Nc2ccc(N3CCN(C(=O)c4ccco4)CC3)cc2)c1,-26%,18µM*,-1%,u,23µM*,u
CSc1cc(-c2ccccc2)n(C)c(=O)c1C#N,-8%,u,-13%,-2,19%,-1%
O=C(NCc1cc(C(F)(F)F)ccc1Cl)c1cccc2c1C(=O)c1ccc(N3CCOCC3)cc1S2(=O)=O,6%,21µM*,-3%,9,18µM*,15%
COc1ccc(C(=O)Nc2ccc3nc(N4CCCCC4)cc(C)c3c2)c(OC)c1,4%,u,-3%,x,-24%,3%
CCN1C(=O)/C(=C/C=C2\C=CN(CC)c3ccccc32)SC1=S,2%,16µM*,5%,-1,16µM*,1%
CN(C)C(=O)c1ccc(Nc2ncnc3sc4c(c23)CCCCC4)cc1,-15%,23µM*,5%,-12,u,-10%
COc1cc(C2CC(=O)Oc3c(C(CCN4CCN(c5ccccc5)CC4)c4ccc(N(C)C)cc4)c(OC)cc(OC)c32)cc(OC)c1OC (centres undefined),-10%,u,24%,-7,u,-9%
CCCCCCCCN1C(=O)[C@H](CC(=O)NCc2cccc(C(F)(F)F)c2)C[C@@]2(C(=O)OCC)CCC=C12,x,13µM*,x,-23,u,x
Cc1ccccc1CNC(=O)c1ccc(Cn2c(SCc3cccc(F)c3)nc3cccnc32)cc1,-41%,15µM*,2%,x,15µM*,-30%
COc1cc(C(C)=O)ccc1OCCN1CCC(Cc2ccccc2)CC1,4%,u,5%,-64*,u,-7%
O=C(CSc1n[nH]c(-c2ccccc2Cl)n1)NCc1ccc(F)cc1,7%,u,5%,x,-29%,-11%
SMILES,HepG2 viability,DT40 TDP1 no CPT,TDP1 inh,IL1B secr inh,DT40 TDP1 CPT,TGFb SMAD3 inh
C[C@H](NC(=O)c1[nH]cnc1C(=O)Nc1ccccc1F)c1ccccc1,20%,16µM*,x,30,u,-20%
CCOc1ccccc1C1CC(=O)Nc2cc(OC)c(OC)c(OC)c21 (centres undefined),1%,u,0%,5,u,-1%
N#C/C(=C/c1ccc(Sc2nc3ccccc3[nH]2)o1)c1ccccc1F,-24%,16µM*,2%,-96*,21µM*,u
CC1=C(C(=O)N(C)C)CC(CC(=O)NCCCN(C)C)C(=O)N1CCC1=CCCCC1 (centres undefined),-3%,5%,x,30,-6%,4%
COc1cccc(C2NC(C(=O)O)CCC2C)c1 (centres undefined),x,x,9%[21 µM],x,x,x
CC(C)(CNC(=O)c1cnn(-c2nccc(-c3cccs3)n2)c1C1CC1)N1CCOCC1,x,-18%,x,x,-11%[9.04 µM],x
Cc1cc(C(Br)(Br)Br)nc2ccccc12,11µM*,2.5µM*,x,x,2.5µM*,u
CN(C)CC(=O)N[C@@H]1CC[C@@H](CCNS(=O)(=O)c2ccccc2)O[C@@H]1CO,x,-3%,x,-13,5%,x
C=C(C)n1c(=O)n(Cc2ccccc2C)c2ccccc21,0%,-11%,x,0,-11%,8%
Cc1oc(-c2ccccc2)nc1Cn1c(=O)cc(-c2ccccc2)c2c(C)nn(C)c21,7%,u,-2%,x,u,-1%
Cc1ccc(S(=O)(=O)N2CCN(CC3CC4C=CC3C4)CC2)cc1 (centres undefined),1%,-16%,1%,21,-2%,-13%
COc1ccc(-c2nn(-c3ccccc3)cc2CN(C)CCn2ccnc2C)c(F)c1,-33%,u,x,u,18µM*,-20%
COc1ccc(CN2CC(=O)N(c3cc(Cl)ccc3OC)C2=S)cc1OC,-11%,u,x,3,u,-16%
CN(C)CCCN(C(=O)COc1ccc(Cl)cc1)c1nc2ccc(F)cc2s1,-15%,-21%,-5%,-65*,-11%,-12%
COC(=O)c1ccc(N2C(c3cc(OC)cc(OC)c3)=Cc3ccc(-c4cccnc4)cc3C2CC(=O)C2CC2)cc1 (centres undefined),x,u,x,22,u,x
